{"source": "PubChem BioAssay (NCATS)", "note": "Inconclusive results are not listed. Where a call stands in place of a potency, no number is given. Calls of active or inactive are those of the source. Calls come from the whole dose curve; as a rule, active = well fitted cell-killing curve with a large enough effect; inconclusive = small, poorly fitted or top-dose-only effect, or effect the other way; inactive = flat fitted curve, though single readings scatter."}
{"tested_on": "JEG-3", "experiment": "Primary qHTS to identify gynecologic anti-cancer compounds using libraries of approved drugs and bioactive compounds (AID 1345084); note: nearly all actives have a fitted effect of over 55% in size; note: potency is the fitted concentration of half-maximal effect", "conditions": "Gynecologic cancer cell panel viability, ATPlite luminescence, 48 h; series mostly up to 57.5 µM", "from_the_text": "National Center for Advancing Translational Sciences [NCATS] Assay Overview: Chemotherapeutic drug responses vary from cancer to cancer and from patient to patient. These variations could be caused by a number of factors including patient genomic background, tumor mutations, tumor heterogeneity, and aspects of drug treatment. Chemotherapeutic drug resistance is also a common issue and can lead to ineffective treatment and patient death. Here we have profiled the cell killing effects of thousands of compounds to characterize the responses in three gynecological cancers, identify cancer-selective compounds, and understand the diversity of responses to these compounds from pan-cancer suppressors to single cell line selective compounds. In this assay, we screened a 7,914 compound drug library that included approved drug and bioactive compounds in six ovarian, three cervical, and […] placental cancer cell lines using the ATPlite assay for cell viability. […] The cervical cancer cell lines included HeLa, Ca Ski, and C-33 A. The placental cancer cell lines included JEG-3. HEK 293T cells were used as the control cell line to determine the selectivity index. ATPlite is a luminescence based assay reliant on the conversion of a luciferase substrate to light in the presence of ATP. As a cytotoxic compound will suppress growth and decrease the number of cells, the concentration of ATP will decrease, and less light signal will be detected in the well.\nAssay Protocol Summary: 1,000 cells in 4 uL of media were dispensed into white, solid bottom 1536-well plates using a Multidrop Combi (Thermo Scientific). The Assay plates were incubated for 16 hours at 37 C with 5% CO2 in assay plates, followed by the addition of 23 nL of DMSO or drug dissolved in DMSO. Each compound was assayed in five concentrations (0.092, 0.46, 2.3, 11.5, and 57.5 uM), using the automated Wako 1536 Pin Tool workstation and incubated at 37 C with 5% CO2 48 hours. 4 uL of ATPlite, the ATP monitoring reagent, was then added to the each well of the assay plates using the Multidrop Combi reagent dispenser followed by incubation for 15 minutes at room temperature. The resulting luminescence was measured using the ViewLux plate reader."}
{"compound": "COC[C@H]1OC(=O)c2coc3c2[C@@]1(C)C1=C(C3=O)C2CCC(=O)[C@@]2(C)C[C@H]1OC(C)=O", "note": "(stereo not given in full)", "Potency": "inactive"}
{"compound": "C[C@@H]1O[C@@H](O[C@H]2C[C@@H](O)[C@]3(CO)[C@H]4[C@H](O)C[C@]5(C)[C@@H](C6=CC(=O)OC6)CC[C@]5(O)[C@@H]4CC[C@]3(O)C2)[C@H](O)[C@H](O)[C@H]1O", "Potency": "355 nM (active)"}
{"compound": "N[C@@H](Cc1ccc(N(CCCl)CCCl)cc1)C(=O)O", "Potency": "inactive"}
{"compound": "O=C1CC[C@@]2(O)[C@H]3Cc4ccc(O)c5c4[C@@]2(CCN3CC2CC2)[C@H]1O5", "Potency": "inactive"}
{"compound": "Cc1cccc(C)c1NC1=NCCCS1", "Potency": "inactive"}
{"compound": "CC(C)NCC(O)c1ccccc1Cl", "note": "(stereo not given)", "Potency": "inactive"}
{"compound": "O=[N+]([O-])c1cc([As](=O)(O)O)ccc1O", "Potency": "inactive"}
{"compound": "c1ccc2c(c1)Nc1ccccc1S2", "Potency": "inactive"}
{"compound": "O=C1NCN(c2ccccc2)C12CCN(CC1COc3ccccc3O1)CC2", "note": "(stereo not given)", "Potency": "inactive"}
{"compound": "CCOC(=O)C1(c2ccccc2)CCN(CCC(C#N)(c2ccccc2)c2ccccc2)CC1", "Potency": "inactive"}
{"compound": "CNC(=O)N1N=C(c2ccc(N)cc2)c2cc3c(cc2CC1C)OCO3", "note": "(stereo not given)", "Potency": "inactive"}
{"compound": "Clc1cccc(N2CCNCC2)c1", "Potency": "inactive"}
{"compound": "FC(F)(F)c1cccc(C2=CCN(CCc3ccc4ccccc4c3)CC2)c1", "Potency": "inactive"}
{"compound": "CC[C@@H](CO)NC(=O)[C@@H]1C=C2c3cccc4c3c(cn4C)C[C@H]2N(C)C1", "Potency": "inactive"}
{"compound": "CN1C(=S)CN=C(c2ccccc2)c2cc(Cl)ccc21", "Potency": "inactive"}
{"compound": "CCC(=O)C(CC(C)N(C)C)(c1ccccc1)c1ccccc1", "note": "(stereo not given)", "Potency": "inactive"}
{"compound": "CC(C)(N)Cc1ccc(Cl)cc1", "Potency": "inactive"}
{"compound": "CC(=O)[C@H]1CC[C@H]2[C@@H]3CC[C@H]4C[C@](C)(O)CC[C@]4(C)[C@H]3CC[C@]12C", "Potency": "inactive"}
{"compound": "CCN(C(C)=O)c1cccc(-c2ccnc3c(C#N)cnn23)c1", "Potency": "inactive"}
{"compound": "CCCC1CCCCN1", "note": "(stereo not given)", "Potency": "inactive"}
{"compound": "c1ccc(C2CC2)c(OCC2=NCCN2)c1", "Potency": "inactive"}
{"compound": "Oc1ccccc1-c1ccccc1", "Potency": "inactive"}
{"compound": "COC[C@@H](NC(C)=O)C(=O)NCc1ccccc1", "Potency": "inactive"}
{"compound": "CC(C)=CC1C(C(=O)OCc2cccc(Oc3ccccc3)c2)C1(C)C", "note": "(stereo not given)", "Potency": "inactive"}
{"compound": "C[C@]12C/C(=C/O)C(=O)C[C@@H]1CC[C@@H]1[C@@H]2CC[C@@]2(C)[C@H]1CC[C@]2(C)O", "Potency": "inactive"}
{"compound": "CN1CCN(C(=O)O[C@H]2c3nccnc3C(=O)N2c2ccc(Cl)cn2)CC1", "Potency": "inactive"}
{"compound": "Cc1ncc(CNC(=O)N(CCCl)N=O)c(N)n1", "Potency": "inactive"}
{"compound": "Clc1ccc(CCC(Cn2ccnc2)Sc2c(Cl)cccc2Cl)cc1", "note": "(stereo not given)", "Potency": "inactive"}
{"compound": "NCC(O)c1ccc(O)cc1", "note": "(stereo not given)", "Potency": "inactive"}
{"compound": "CCN(CC)CCOC(=O)C(O)(c1ccccc1)c1ccccc1", "Potency": "inactive"}
{"compound": "Clc1ccc(COC(Cn2ccnc2)c2ccc(Cl)cc2Cl)cc1", "note": "(stereo not given)", "Potency": "inactive"}
{"compound": "CNC(=O)c1ccc(N2C(=S)N(c3ccc(C#N)c(C(F)(F)F)c3)C(=O)C23CCC3)cc1F", "Potency": "inactive"}
{"compound": "C#CCOC(C(=O)OCCN(C)C)(c1ccccc1)c1ccccc1", "Potency": "inactive"}
{"compound": "Cc1ccc(-c2nc3ccc(C)cn3c2CC(=O)N(C)C)cc1", "Potency": "inactive"}
{"compound": "NCCc1cc(O)c(O)cc1O", "Potency": "inactive"}
{"compound": "CCC1(C2=NCCN2)Cc2ccccc2O1", "note": "(stereo not given)", "Potency": "inactive"}
{"compound": "CC[N+]1(C)CCCC(OC(=O)C(O)(c2ccccc2)c2ccccc2)C1", "note": "(stereo not given)", "Potency": "inactive"}
{"compound": "CC(C)(C)CC(C)(C)c1ccc(O)cc1", "Potency": "inactive"}
{"compound": "Fc1ccc(C(OCCN2CCN(CCCc3ccccc3)CC2)c2ccc(F)cc2)cc1", "Potency": "inactive"}
{"compound": "OCCOc1ccccc1", "Potency": "inactive"}
